G9a inh – blocks human histone lysine methyltransferase G9a. AID 504332. 350,000 tested, 8.8% active. G9a H3K9 monomethylation, AlphaScreen, 2 h. Potency, µM (series often up to 102 µM), inactives show top-dose activity, negative = inhibition, hits mostly inhibitors; note: % is set by controls: 0 for no effect and ±100 for the full control effect; nearly all actives have a fitted effect of over 75% in size
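Compounds were preincubated with 20 nM G9a for 15 min, after which biotinylated H3K9 peptide (500 nM) and SAM (20 uM) started a 2 h room-temperature reaction. Monomethylated product was quantified by antibody-based AlphaScreen chemiluminescence.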
Sfp inh – Sfp phosphopantetheinyl transferase inhibition. Q9F4F7. Biochemical Sfp PPTase activity, qHTS. Potency, µM, inactives show largest response in the series, negative = inhibition, usual class: inhibitors. 310,000 tested, 3.5% active;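 note: the enzyme is Sfp with the accession as filed and its product quenches rhodamine fluorescence; 0% = enzyme reaction without inhibitor and -100% = no enzyme wells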
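Fluorescence-quenching assay with 15 nM Sfp, 5 uM rhodamine-CoA and 12.5 uM BHQ-2-labelled ybbR peptide in pH 7.6 Hepes/MgCl2 buffer. Enzyme was pre-incubated with compound for 15 min at room temperature. Rate was taken from the 30-min fluorescence change (525/598 nm).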
HP1b binding inh – HP1-beta chromodomain-methylated histone interaction inhibition. Potency, µM (top dose mostly 114 µM), for the others: at the top dose activity change, negative = inhibition, hits mostly inhibitors. AlphaScreen HP1-beta / biotin-H3K9me3 peptide binding. 390,000 tested, 0.56% active. P83916; note: nearly all actives have a fitted effect of over 70% in size
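HP1-beta protein (50 nM final) preincubated 30 min at room temperature with biotinylated H3(1-18)K9me3 peptide (50 nM) in PBS pH 7.4, 0.01% Tween-20, then compound added for 30 min. AlphaScreen streptavidin donor/nickel chelate acceptor beads (10 ug/mL final), 30 min dark, luminescence read.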
L3MBTL1 block – inhibitors of human L3MBTL1; Q9Y468; 230,000 tested, 0.66% active; Potency, µM (titrated, usually from 57.1 µM), for inactives: top-dose activity, negative = inhibition, actives largely listed as inhibitors; AlphaScreen L3MBTL1–H3K9me1 peptide binding; note: % is set by controls: 0 for no effect and ±100 for the full control effect; nearly all actives have a fitted effect of over 60% in size
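L3MBTL1 50 nM + b-AHA-H3(1-15)K9me1 75 nM, 30 min RT; compound added, 30 min RT; streptavidin donor/Ni-chelate acceptor beads 10 ug/mL each final, 30 min RT dark; AlphaScreen read.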
JMJD2A Tudor – blocks the human JMJD2A Tudor domain. Potency, µM (series often up to 114 µM), for inactives: top-dose activity change, negative = inhibition, actives largely listed as inhibitors. O75164. AID 504339. AlphaScreen JMJD2A-Tudor / H3K4me3 peptide binding. 390,000 tested, 4.4% active; note: % is set by controls: 0 for no effect and ±100 for the full control effect; nearly all actives have a fitted effect of over 50% in size
BAZ2B block – BAZ2B (human) inhibition; Q9UIF8; AlphaScreen BAZ2B-H3K14Ac peptide displacement; AID 504333; Potency, µM (highest dose often 114 µM), for the others: at the top dose activity change, negative = inhibition, actives largely listed as inhibitors; 360,000 tested, 4.4% active; note: % is set by controls: 0 for no effect and ±100 for the full control effect; nearly all actives have a fitted effect of over 60% in size
Target sequence (Q9UIF8 whole entry, looked up): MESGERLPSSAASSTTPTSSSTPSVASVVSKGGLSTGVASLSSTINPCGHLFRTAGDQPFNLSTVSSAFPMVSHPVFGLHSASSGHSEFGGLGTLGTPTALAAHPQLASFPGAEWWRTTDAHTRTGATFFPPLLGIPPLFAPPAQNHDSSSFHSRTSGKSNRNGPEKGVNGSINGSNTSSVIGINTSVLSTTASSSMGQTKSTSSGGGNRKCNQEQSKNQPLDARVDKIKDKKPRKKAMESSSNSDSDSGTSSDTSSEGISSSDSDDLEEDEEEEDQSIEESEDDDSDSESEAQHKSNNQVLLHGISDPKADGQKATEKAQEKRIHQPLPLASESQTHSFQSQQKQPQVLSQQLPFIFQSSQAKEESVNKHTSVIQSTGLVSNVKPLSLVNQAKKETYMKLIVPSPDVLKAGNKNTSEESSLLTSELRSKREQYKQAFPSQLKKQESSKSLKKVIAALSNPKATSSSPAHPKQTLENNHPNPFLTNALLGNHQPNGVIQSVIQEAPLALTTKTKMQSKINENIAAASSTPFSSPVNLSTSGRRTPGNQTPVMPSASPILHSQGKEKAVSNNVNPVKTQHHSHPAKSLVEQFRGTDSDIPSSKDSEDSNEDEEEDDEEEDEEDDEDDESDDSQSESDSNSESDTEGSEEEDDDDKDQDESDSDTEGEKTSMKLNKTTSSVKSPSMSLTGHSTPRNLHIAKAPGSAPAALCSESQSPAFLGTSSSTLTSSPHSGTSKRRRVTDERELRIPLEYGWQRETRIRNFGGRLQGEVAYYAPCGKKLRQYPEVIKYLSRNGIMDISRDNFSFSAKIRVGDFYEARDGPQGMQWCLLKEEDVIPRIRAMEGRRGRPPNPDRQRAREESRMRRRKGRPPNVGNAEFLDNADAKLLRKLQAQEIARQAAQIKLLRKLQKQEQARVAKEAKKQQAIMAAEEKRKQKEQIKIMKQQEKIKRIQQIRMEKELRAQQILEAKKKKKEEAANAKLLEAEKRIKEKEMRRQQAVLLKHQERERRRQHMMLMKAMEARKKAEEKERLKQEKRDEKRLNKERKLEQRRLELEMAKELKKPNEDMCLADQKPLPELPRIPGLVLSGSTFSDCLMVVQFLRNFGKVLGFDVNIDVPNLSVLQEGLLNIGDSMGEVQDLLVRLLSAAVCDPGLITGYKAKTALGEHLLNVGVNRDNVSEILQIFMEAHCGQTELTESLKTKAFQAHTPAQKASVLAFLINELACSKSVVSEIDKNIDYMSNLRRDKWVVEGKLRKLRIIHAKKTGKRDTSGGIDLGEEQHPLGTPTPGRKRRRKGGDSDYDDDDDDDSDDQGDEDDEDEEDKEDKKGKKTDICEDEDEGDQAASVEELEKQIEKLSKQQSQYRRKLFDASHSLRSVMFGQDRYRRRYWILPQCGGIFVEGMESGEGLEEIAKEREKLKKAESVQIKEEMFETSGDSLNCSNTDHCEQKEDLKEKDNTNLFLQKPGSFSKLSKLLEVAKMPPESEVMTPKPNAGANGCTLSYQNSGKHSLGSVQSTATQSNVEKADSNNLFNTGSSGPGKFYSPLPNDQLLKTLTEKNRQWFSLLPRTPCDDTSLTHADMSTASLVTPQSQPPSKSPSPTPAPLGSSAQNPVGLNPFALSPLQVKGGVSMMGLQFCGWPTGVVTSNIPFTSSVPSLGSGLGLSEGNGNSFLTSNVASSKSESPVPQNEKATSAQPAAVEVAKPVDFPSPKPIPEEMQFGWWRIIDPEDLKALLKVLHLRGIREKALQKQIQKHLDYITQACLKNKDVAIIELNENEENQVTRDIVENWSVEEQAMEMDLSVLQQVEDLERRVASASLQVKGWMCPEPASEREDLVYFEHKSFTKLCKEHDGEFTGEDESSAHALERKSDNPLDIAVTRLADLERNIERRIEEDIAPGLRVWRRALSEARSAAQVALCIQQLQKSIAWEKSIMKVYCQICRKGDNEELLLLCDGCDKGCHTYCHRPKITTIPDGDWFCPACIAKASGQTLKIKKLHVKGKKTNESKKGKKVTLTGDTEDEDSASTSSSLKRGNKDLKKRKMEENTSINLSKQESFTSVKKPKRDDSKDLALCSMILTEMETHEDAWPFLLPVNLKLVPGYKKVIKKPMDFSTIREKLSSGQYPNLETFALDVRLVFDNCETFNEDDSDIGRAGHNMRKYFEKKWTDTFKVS
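Compounds, titrated to a top concentration of 110 uM, were incubated 30 min at room temperature with preformed BAZ2B/acetyl-K14 H3 peptide complex (50 nM each). Proximity signal was measured by AlphaScreen after 20 min with beads.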
The depositor's hits bear a star; ? = inconclusive; nt = no result given; [ ] = another dose, or the depositor's remark. Compounds with a hit are over-represented: about 12% of the library has one in this group of screens. Calls come from the whole dose curve; as a rule, active = well fitted curve in the direction sought with a large enough effect; inconclusive = small, poorly fitted or top-dose-only effect, or another doubt; inactive = no such curve, though single readings can be large; an effect the other way counts as inactive or inconclusive. Potency is the fitted concentration of half-maximal effect.

SMILES	G9a inh	Sfp inh	HP1b binding inh	L3MBTL1 block	JMJD2A Tudor	BAZ2B block
Cc1cc(C)c2c(N)c(C(=O)N3CCN(c4ncccn4)CC3)sc2n1	?	-17%	46%	5%	40µM*	-2%
O=C(NCC(c1ccco1)S(=O)(=O)c1ccc(Cl)cc1)c1ccccc1F (stereo unspecified)	13%[59 µM]	nt	25%[57 µM]	nt	-5%	2%
Cc1cc(C)c(C(=O)OCC(=O)NC(=O)c2ccccc2)c(C)c1	7%	nt	31%	13%	-9%	-1%
Cn1c(=O)c2c(-c3ccccc3Br)n(C(C)(C)C)cc2n(C)c1=O	-32%[59 µM]	nt	-8%	nt	-32%	79µM*
Cc1ccc(NS(=O)(=O)c2cc3c(cc2/C=C/c2ccccc2)NC(=O)CO3)cc1C	nt	nt	nt	nt	-9%	nt
Cc1ccc2scc(N3CCc4ccccc4C3)c(=O)c2c1	?	nt	20%[57 µM]	nt	-21%	-27%
CCOc1ccc(NCc2nc3ccccc3n2CCOc2ccccc2)cc1	32µM*	-2%	-74%	?	18µM*	11µM*
CCCN(CCC)C(=O)Cn1c(SCc2cccc(F)c2)nc2cccnc21	-1%[59 µM]	nt	-7%	nt	-17%	1%
CCOC(=O)C1CCN(Cc2ccc(OC)c(C)c2OC)CC1	?	0%	?	2%	1.1µM*	50µM*
C#CCOCCOCCOCCNc1nc(N2CCN(C(=O)C([C@@H](C)CC)n3cc(C(N)Cc4ccc(O)cc4)nn3)CC2)nc(N2CCN(C(=O)[C@H](CCC(=O)O)n3cc(C(N)[C@H](C)CC)nn3)CC2)n1 (stereo partly specified)	13%[12.7 µM]	-7%	24%	-2%	?	79µM*
CC(=O)Nc1ccc(NC(=O)COC(=O)c2ccccn2)cc1	45µM*	14%	36%	1%[11.4 µM]	-5%[57.1 µM]	50µM*
COc1ccc(CN2CCCC(C(=O)N3CCCC3)C2)c(OC)c1 (stereo unspecified)	-2%	-19%	50µM*	nt	0.89µM*	50µM*
Clc1cccc(N2CCN(Cc3ccc(Br)o3)CC2)c1	6.3µM*	-27%	?	16%	28µM*	?
N#CC(C#N)=C1C=CC=CN1/C(=C\c1ccccc1)C(=O)c1cccs1	1.1µM*	2.2µM*	-12%	18%	?	-9%
N#C/C(=C\c1ccc(N2CCOCC2)o1)C(=O)Nc1ccc(O)cc1	40µM*	0%	-15%	-23%	-25%	?
O=C(NC(=S)Nc1ccccc1O)c1ccc(-c2ccc(Cl)cc2)o1	3%[2.33 µM]	16%	86%	3%	21%[11.4 µM]	-5%
COc1ccc(CC(=O)Nc2c(C(=O)N3CCN(c4ncccn4)CC3)oc3ccccc23)cc1OC	3%[59 µM]	14%	37%	nt	-25%	-12%
Cc1ccc(S(=O)(=O)Nc2ccc(NC(=O)CN3CCCCC3)cc2)cc1	?	12%	11%	nt	-16%	10%
CCOC(=O)c1c(C)n(-c2ccc(C)cc2)c2ccc(OCC(O)CNCCCO)cc12 (stereo unspecified)	8.9µM*	?	-21%	nt	?	?
CCC(=O)Nc1nc2nc(C)cc(=O)n2[nH]1	-20%[59 µM]	-23%	5%	-3%	32µM*	56µM*
Cc1ccc(-c2noc(-c3cccnc3N(C)Cc3ccc(Cl)cc3)n2)cc1	?	nt	37%	nt	3%	-2%
CCc1ccc2oc(-c3cccc(NC(=O)c4ccc(-c5cccc([N+](=O)[O-])c5)o4)c3)nc2c1	?	nt	18%	nt	-22%	?
COc1cccc(NC(=O)Cn2c(=O)n(-c3ccc(C)cc3)c(=O)c3ccccc32)c1	-4%[59 µM]	nt	3%	nt	-22%	4%
Cc1ccc(CSc2nc3cccnc3n2Cc2ccc(C(=O)NCc3ccco3)cc2)cc1	?	nt	7%	nt	-23%	-1%
Cc1nn(CCC(=O)NCc2cccc(Br)c2)c(=O)c2nn(-c3ccccc3)c(C)c12	-19%[59 µM]	nt	14%	nt	-16%	-39%
SMILES	G9a inh	Sfp inh	HP1b binding inh	L3MBTL1 block	JMJD2A Tudor	BAZ2B block
O=C(OCC#CCSc1nnc(-c2cccs2)o1)c1ccc(F)cc1	nt	nt	nt	nt	50%	nt
Cc1noc(C)c1C(=O)OCC(=O)NCCc1ccc(S(N)(=O)=O)cc1	nt	nt	24%	1%	-1%	nt
C#CCOc1c(Br)cc(C2C(C(=O)OC)=C(C)NC3=C2C(=O)c2ccccc23)cc1OCC (stereo unspecified)	10µM*	nt	?	nt	11µM*	?
[O-]/[N+](=C\c1ccc(F)cc1)c1ccccc1	7.9µM*	-18%	4%	nt	-1%	3%
COc1cc(C(=O)NCc2ccc3c(c2)CCN3C(=O)c2ccc(Cl)cc2)cc(OC)c1OC	-2%[59 µM]	nt	23%	nt	-19%	-6%
COc1ccccc1N1CCN(C(=O)c2ccccc2SCC(=O)N2CCCC2)CC1	79µM*	nt	35%	1%	-19%	13%
O=C(Nc1cccc(F)c1)/C(=C\c1ccco1)NC(=O)c1cccs1	?	56µM*	-24%	0%	-18%[57.1 µM]	-3%[57.1 µM]
CCN(CC)S(=O)(=O)c1ccc2c(c1)nc(-c1ccccn1)n2C	10µM*	-3%	2%	nt	32µM*	4%
CN(C(=O)COC(=O)C1CCN(S(=O)(=O)c2c(Cl)cccc2Cl)CC1)C1CCCCC1	40µM*	nt	66%	-2%	-8%	-29%
O=C(CSc1nc2sc3c(c2c(=O)n1-c1ccccc1)CCCC3)N/N=C/c1ccccc1C(=O)O	79µM*	30%	15%	nt	?	?
O=C(COC(=O)c1ccc(Br)o1)NCc1ccco1	nt	nt	-7%	nt	79µM*	nt
CCc1ccc(NC(=O)c2nnn(Cc3cccc(C(F)(F)F)c3)c2N)cc1	-10%[59 µM]	nt	31%	nt	-6%	-33%
O=C1c2ccccc2C(=O)C1c1nccc2ccccc12	-3%[12.7 µM]	12%	56%	nt	-30%	5%
CCOC(=O)C1(C(C)C)Oc2ccccc2C(c2ccc(OC)cc2)=C1C(=O)OC (stereo unspecified)	-8%[59 µM]	?	nt	nt	nt	nt
CN1CCN(Cc2c(O)ccc3cc(Br)ccc23)CC1	5µM*	-7%	1%	-26%	?	nt
Cc1cccc(N(C(=O)c2snc(C(N)=O)c2N)C(C(=O)NCC2CCCO2)c2cccs2)c1 (stereo unspecified)	10%	-2%	34%	6%	-19%	1%

High-throughput results (PubChem BioAssay)
